Test results: PubChem BioAssay (NCATS)
Several values for one entry are separate records, joined by “and”; a condition that tells them apart may be missing. Equal values may be shown once. Results filed as inconclusive are left out. Activity calls are given as the source filed them. Calls follow the shape of the dose curve; as a rule, active = well fitted inhibition curve with a large enough effect; inconclusive = small, poorly fitted or top-dose-only effect; inactive = flat fitted curve, though single readings scatter.

Tests used:
HaCat [1] = experiment: Cytotoxic Profiling of Annotated Libraries Using Quantitative High-Throughput Screening (AID 1296008); conditions: Five cell lines viability, CellTiter-Glo ATP luminescence, 48-72 h; max response: stronger effect = lower value
Summary of the method: (§1)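 Cytotoxicity was measured as CellTiter-Glo ATP luminescence, read after 10 min at room temperature. Compound treatment of the cells lasted 48 or 72 hr at 37 degrees Celsius in a qHTS format.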

MCC-13 = experiment: qHTS assay to identify novel small-molecules to repurpose for Merkel cell carcinoma treatment (AID 1296009); conditions: MCC and control cell lines, CellTiter-Glo viability, 72 h; series mostly up to 46 µM
Summary of the method: (§2)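 Cell viability measured by CellTiter-Glo following 72 hr compound treatment at 37 degree celsius, with NPC and MIPE libraries tested in 8- and 11-point concentration series.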

MCC-26 = experiment: as above; conditions: MCC and control cell lines, CellTiter-Glo viability, 72 h; series mostly up to 46 µM
Summary of the method: as §2

MKL-1 = experiment: as above; conditions: MCC and control cell lines, CellTiter-Glo viability, 72 h; series mostly up to 46 µM
Summary of the method: as §2

NIH3T3 = experiment: Cytotoxic Profiling of Annotated Libraries Using Quantitative High-Throughput Screening (AID 1296008); conditions: Five cell lines viability, CellTiter-Glo ATP luminescence, 48-72 h; max response: stronger effect = lower value
Summary of the method: as §1

MKL-2 = experiment: qHTS assay to identify novel small-molecules to repurpose for Merkel cell carcinoma treatment (AID 1296009); conditions: MCC and control cell lines, CellTiter-Glo viability, 72 h; series mostly up to 46 µM
Summary of the method: as §2

KB-3-1 = experiment: Cytotoxic Profiling of Annotated Libraries Using Quantitative High-Throughput Screening (AID 1296008); conditions: Five cell lines viability, CellTiter-Glo ATP luminescence, 48-72 h; max response: stronger effect = lower value
Summary of the method: as §1

HACAT [2] = experiment: qHTS assay to identify novel small-molecules to repurpose for Merkel cell carcinoma treatment (AID 1296009); conditions: MCC and control cell lines, CellTiter-Glo viability, 72 h; at 44.8 µM (top of the series) unless noted
Summary of the method: as §2

HEK293T = experiment: as above; conditions: MCC and control cell lines, CellTiter-Glo viability, 72 h; at 44.8 µM (top of the series) unless noted
Summary of the method: as §2
% is scaled to controls: 0 for no effect and ±100 for the full control effect; potency is read from the fitted curve at half-maximal effect.
Also: nearly all actives have a fitted effect of over 60% in size.

CC(CC1c2ccccc2CCc2ccccc21)CN(C)C (stereo not drawn)
inactive: max response (HaCat [1]) 1.42% | Potency (MCC-13) | Potency (MCC-26) | Potency (MKL-1)

CC(=O)[C@@]1(O)CC[C@H]2[C@@H]3C[C@H](C)C4=CC(=O)CC[C@]4(C)[C@H]3CC[C@@]21C
inactive: max response (HaCat [1]) -16.6% | Potency (MCC-13) | Potency (MCC-26) | Potency (MKL-1)

Cc1cccc(N(C)C(=S)Oc2ccc3c(c2)CCC3)c1
inactive: max response (HaCat [1]) -7.13% | max response (NIH3T3) -6.52% | Potency (MCC-13) | Potency (MCC-26) | Potency (MKL-1) | Potency (MKL-2)

Cc1cccc(N(C)C(=S)Oc2ccc3c(c2)C2CCC3C2)c1 (stereo not drawn)
inactive: max response (NIH3T3) -24.5% | Potency (MCC-13) | Potency (MCC-26) | Potency (MKL-1)

NC(N)=NCCCCN=C(N)N
inactive: max response (KB-3-1) -9.65%

CC(C)=CCNc1ncnc2c1ncn2[C@@H]1O[C@H](CO)[C@@H](O)[C@H]1O
active: Potency (NIH3T3) 7.5 µM | Potency (MCC-13) 8.41 µM | Potency (MKL-1) 1.68 µM | Potency (MKL-2) 0.944 µM

COc1ccc(-n2nc(CCC(=O)N(C)O)cc2-c2ccc(Cl)cc2)cc1
active: Potency (MKL-2) 21.1 µM
inactive: outcome (HaCat [1]) | outcome (HACAT [2])

COC(=O)C1=C(C)NC(COC(N)=O)=C(C(=O)OC(C)C)C1c1cccc(Cl)c1Cl (stereo not drawn)
inactive: max response (KB-3-1) 2.72% | Potency (MCC-13) | Potency (MCC-26) | Potency (MKL-1)
active: Potency (NIH3T3) 15 µM

C/C(=C(/OCCOc1ccc(Cl)cc1)c1ccc(Cl)cc1Cl)n1ccnc1
inactive: max response (NIH3T3) -25.5% | Potency (MCC-13) | Potency (MKL-1)

O=C1NC(c2cccc([N+](=O)[O-])c2)=CCN1c1ccccc1O
inactive: max response (KB-3-1) -1.53%

COc1c(C)c2c(c(O)c1C/C=C(\C)CCC(=O)OCCN1CCOCC1)C(=O)OC2
active: Potency (MCC-13) 0.944 µM
inactive: max response (HaCat [1]) -40.9% | Potency (MKL-1) | Potency (MKL-2)

CCCc1c2oc(C(=O)O)cc(=O)c2cc2c(=O)cc(C(=O)O)n(CC)c12
inactive: outcome (HACAT [2]) | Potency (MCC-13) | Potency (MCC-26) | Potency (MKL-1) | Potency (MKL-2)

Nc1ncnc2n[nH]c(Nc3ccc(F)cc3)c12
inactive: outcome (KB-3-1)

CN1CCCN=C1/C=C/c1cccs1
inactive: outcome (HACAT [2]) | outcome (HEK293T) | Potency (MCC-13) | Potency (MCC-26) | Potency (MKL-1) | Potency (MKL-2)

COc1cccc2c1[C@@H]1CN(CCCCn3c(=O)[nH]c4c(sc5ncc(-c6ccccc6)nc54)c3=O)C[C@@H]1CO2
inactive: max response (KB-3-1) 2.96%

C[N+](C)(C)CCO
inactive: max response (KB-3-1) -9.9% and -0.543%

CC(NCCC(c1ccccc1)c1ccccc1)c1ccccc1 (stereo not drawn)
inactive: max response (KB-3-1) -10.5%
active: Potency (MKL-2) 11.9 µM

O=C(c1cc(O)c(O)c(O)c1)c1ccc(O)c(O)c1O
inactive: max response (HaCat [1]) -2.77% | Potency (MCC-13) | Potency (MCC-26)

COC(=O)c1cc(Cl)ccc1NS(=O)(=O)C(F)(F)F
inactive: max response (HaCat [1]) -18% | max response (NIH3T3) -7.02% | Potency (MCC-13) | Potency (MKL-1) | Potency (MKL-2)

CN(C)CCOC(c1ccccc1)c1ccc(Br)cc1 (stereo not drawn)
inactive: max response (HaCat [1]) 1.11% | max response (NIH3T3) -1.24% | Potency (MCC-13) | Potency (MKL-1)

CC(C)NCCCC1(C(N)=O)c2ccccc2-c2ccccc21
inactive: max response (HaCat [1]) 4.87% | max response (NIH3T3) -1.37% | Potency (MCC-13) | Potency (MCC-26) | Potency (MKL-1) | Potency (MKL-2)

CCC1(c2cnc[nH]2)Cc2ccccc2C1
inactive: Potency (MCC-13) | Potency (MCC-26) | Potency (MKL-1) | Potency (MKL-2)

CC(C)(c1ccc(O)cc1)c1ccc(O)cc1
inactive: max response (HaCat [1]) -13.2% | Potency (MCC-13) | Potency (MCC-26) | Potency (MKL-1) | Potency (MKL-2)

CCCCCC(=O)O[C@]1(C(C)=O)CC[C@H]2[C@@H]3CCC4=CC(=O)CC[C@]4(C)[C@H]3CC[C@@]21C
inactive: Potency (MCC-26) | Potency (MKL-2)

CCN(CC)CCOc1ccc(/C(=C(\Cl)c2ccccc2)c2ccccc2)cc1
active: Potency (MKL-1) 23.7 µM

Cc1c(C)c2c(c(C)c1OC(=O)CCC(=O)OCCO)CC[C@@](C)(CCC[C@H](C)CCC[C@H](C)CCCC(C)C)O2
inactive: max response (KB-3-1) -31.1% | max response (NIH3T3) -19.3% | Potency (MCC-13) | Potency (MCC-26) | Potency (MKL-1) | Potency (MKL-2)

CN(C)c1cc2c(Nc3ccc4c(cnn4Cc4ccccc4)c3)ncnc2cn1
inactive: max response (NIH3T3) -15.7%

CC(C)(C)c1ccc(C(=O)CCCCl)cc1
inactive: max response (HaCat [1]) 3.33% | outcome (NIH3T3) | Potency (MCC-13) | Potency (MCC-26) | Potency (MKL-1) | Potency (MKL-2)

CC(C)C[C@H](NC(=O)CNC(=O)[C@H](Cc1ccc(O)cc1)NC(=O)[C@H](CO)NC(=O)[C@H](Cc1c[nH]c2ccccc12)NC(=O)[C@H](Cc1cnc[nH]1)NC(=O)[C@@H]1CCC(=O)N1)C(=O)N[C@@H](CCCN=C(N)N)C(=O)N1CCC[C@H]1C(=O)NCC(N)=O (stereo in doubt)
inactive: max response (KB-3-1) -12.3% | Potency (MCC-13) | Potency (MCC-26) | Potency (MKL-1) | Potency (MKL-2)

CN=C(N)NC(=O)Nc1c(C)cccc1C
inactive: outcome (HACAT [2]) | Potency (MCC-13) | Potency (MCC-26) | Potency (MKL-1) | Potency (MKL-2)
